Source: PubChem BioAssay
The source made the active and inactive calls.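 How the source made its calls, unless noted: active means inhibition of the reporter signal at or above 50%; inactive means inhibition below 50%.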

Experiments:
[1] = inhibitors of TNFa-induced NFkB p65 translocation, primary screen, imaging, HUVEC, MLSMR starter and 10KST1 sets (AID 438;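 active means inhibition above 20% together with a positive visual image hit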;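 further: compound added about 3h40 before a 20 min TNFalpha stimulation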;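 on inhibition: signal is the nuclear over cytoplasmic p65 intensity ratio per well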); details: HUVEC TNFa-induced p65 nuclear translocation; cell count: measured here: nuclei count (cytotoxicity indicator), at 2.08 µM; inhibition: at 2 µM, stronger effect = higher value, 0% TNFa-plus-vehicle, 100% no-TNFa wells
[2] = reduction of polyQ htt aggregates in cells – imaging, exon1htt(103Q)mCFP cells, high-content imaging, primary screen (AID 483;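 active means visual image review flags a hit and inhibition of aggregation exceeds 20%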;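 further: compound exposure lasted 3 days before fixation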;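 on nuclei count: percent of the per-plate median nuclei count of sample wells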); details: exon1htt(103Q)mCFP cell line, aggregate imaging, at 2 µM; inhibition of aggregation: stronger effect = higher value; nuclei count: measured here: cell count, toxicity
[3] = endothelial E-selectin expression blockers – imaging, HUVEC, immunofluorescence, MLSMR starter and 10KST1 sets, primary screen (AID 487;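 active means visually confirmed hit in the image check and inhibition above 20%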;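 on inhibition: signal is fraction of cell area covered by stained E-selectin grains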;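 on nuclei count: 100% = median nuclei count of all wells on the same plate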); details: HUVEC TNFalpha-induced E-selectin immunofluorescence imaging, at 2 µM; inhibition: stronger effect = higher value; nuclei count: measured here: cell number, toxicity
[4] = target: Voltage-gated potassium channel subunit beta-2 (Rattus norvegicus) (UniProt P62483); assay: inhibitors of rat Kvbeta2 reductase activity – biochemical, NADPH fluorescence, primary screen (AID 622;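 active means fluorescence slope higher than the sample average by over 3 SD, cut at about -0.22 in these data, passing the limit was not always enough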;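 further: slope of raw intensity against log time taken from 70 to 1610 s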); details: recombinant KvBeta, 4-cyanobenzaldehyde reduction, at 10 µM, stronger effect = higher value
Voltage-gated potassium channel subunit beta-2 (Rattus norvegicus), sequence (P62483 whole entry, looked up): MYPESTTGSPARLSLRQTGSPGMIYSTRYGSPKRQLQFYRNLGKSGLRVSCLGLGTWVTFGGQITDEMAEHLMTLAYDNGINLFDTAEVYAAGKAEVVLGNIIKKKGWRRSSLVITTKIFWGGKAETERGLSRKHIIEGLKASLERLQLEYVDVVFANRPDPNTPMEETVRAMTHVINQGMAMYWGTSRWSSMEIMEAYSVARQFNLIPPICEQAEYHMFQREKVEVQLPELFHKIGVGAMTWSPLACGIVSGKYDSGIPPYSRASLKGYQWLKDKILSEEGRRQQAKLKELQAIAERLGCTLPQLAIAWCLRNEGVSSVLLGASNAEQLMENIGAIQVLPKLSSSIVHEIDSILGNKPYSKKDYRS

[5] = target: Voltage-gated potassium channel subunit beta-2 (Rattus norvegicus) (UniProt P62483); assay: enhancers of rat Kvbeta2 NADPH turnover – biochemical, NADPH fluorescence, primary screen (AID 623;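 active means NADPH fluorescence slope more negative than the mean of all samples by about 3 SD, 99.7% confidence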;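 further: fluorescence intensity change per second fitted from 20 to 320 s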); details: Recombinant KvBeta, NADPH fluorescence decrease slope, 10 min; at 10 µM; stronger effect = lower value
[6] = target: Muscarinic acetylcholine receptor M4 (Homo sapiens) (UniProt P08173); assay: M4-linked GIRK flux change, two-sided – cell-based, HEK293 M4/GIRK, thallium flux, BTC-AM, M4 allosteric agonist project, primary screen (AID 625;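 active means fluorescence slope after compound addition differing from the mean of all tested samples at 99.7% confidence, mostly higher but some lower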;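 further: thallium influx through GIRK channels coupled to M4 in HEK293 cells with BTC-AM dye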); details: at 10 µM, actives lie on both sides
Muscarinic acetylcholine receptor M4 (Homo sapiens), sequence (P08173 whole entry, looked up): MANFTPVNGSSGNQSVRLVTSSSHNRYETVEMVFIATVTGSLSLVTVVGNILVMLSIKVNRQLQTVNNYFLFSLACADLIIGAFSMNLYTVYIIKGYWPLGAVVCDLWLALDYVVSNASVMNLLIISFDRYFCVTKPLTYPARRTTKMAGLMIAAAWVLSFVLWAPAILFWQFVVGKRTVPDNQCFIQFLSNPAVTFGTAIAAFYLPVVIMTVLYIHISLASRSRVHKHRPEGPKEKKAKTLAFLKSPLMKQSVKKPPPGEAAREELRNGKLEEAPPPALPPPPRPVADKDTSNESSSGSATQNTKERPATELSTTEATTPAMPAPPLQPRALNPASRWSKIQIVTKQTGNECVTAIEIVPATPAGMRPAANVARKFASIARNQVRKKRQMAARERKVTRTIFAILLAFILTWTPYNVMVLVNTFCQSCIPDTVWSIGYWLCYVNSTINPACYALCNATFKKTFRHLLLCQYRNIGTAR

[7] = blockers of RIG-like receptor reporter activation – cell-based, Sendai virus stimulus, luciferase, 10K MLSCN set, TLR/RLR signaling modifier project, primary screen (AID 602276;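 active means inhibition at or above 50% at 10 µM; inactive means inhibition below 50%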;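 further: firefly luciferase from ISG56 promoter only with Renilla not read in this screen; 0% = Sendai virus plus DMSO and 100% = medium plus DMSO without virus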); details: HEK293 RL24 IRF3 luciferase reporter, at 10 µM, stronger effect = higher value
[8] = TLR3 IRF3 reporter activation blockers – cell-based, poly I:C stimulus, luciferase, 10K MLSCN set, primary screen (AID 602277); details: HEK293-TLR3 RL24 IRF3 luciferase reporter, at 10 µM, stronger effect = higher value
[9] = target: Alpha-2C adrenergic receptor (Homo sapiens) (UniProt P18825); assay: compounds altering alpha2C-coupled GIRK flux – cell-based, HEK293 alpha2C/GIRK1/2, thallium flux, primary screen (AID 624;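 active means fluorescence slope after compound addition differing from the mean of all screened samples at 99.7% confidence, in either direction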;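 further: slope of fluorescence ratio to pre-addition baseline per second over 15 to 24 s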); details: thallium flux BTC fluorescence, at 10 µM, actives lie on both sides
Alpha-2C adrenergic receptor (Homo sapiens), sequence (P18825 whole entry, looked up): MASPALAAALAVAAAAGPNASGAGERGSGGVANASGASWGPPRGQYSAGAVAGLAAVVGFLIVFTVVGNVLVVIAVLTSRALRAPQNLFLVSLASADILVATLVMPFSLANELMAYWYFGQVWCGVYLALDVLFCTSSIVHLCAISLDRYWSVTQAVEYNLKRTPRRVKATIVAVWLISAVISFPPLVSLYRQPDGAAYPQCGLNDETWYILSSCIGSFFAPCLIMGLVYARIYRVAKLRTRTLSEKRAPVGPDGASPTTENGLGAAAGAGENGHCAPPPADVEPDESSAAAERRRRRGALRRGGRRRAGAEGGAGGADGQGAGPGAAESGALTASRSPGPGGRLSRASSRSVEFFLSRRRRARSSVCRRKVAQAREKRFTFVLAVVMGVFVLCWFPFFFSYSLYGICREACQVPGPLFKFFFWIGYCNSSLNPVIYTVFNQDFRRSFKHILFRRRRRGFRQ

[10] = inhibitors of larval lipid processing in zebrafish, primary screen, whole organism, PED6 fluorescence, gall bladder and intestine (AID 686;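 active means a full or partial loss of lipid-probe fluorescence in the fish gall bladder, intestine or both, judged by eye; inactive means no fluorescence loss, or compound toxic to the fish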;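 further: larvae 5 to 7 days old with five fish per well; signal comes from phospholipase A2 cleavage of quenched PED6 carried via bile; overnight exposure to compound and PED6 before scoring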); details: Zebrafish larvae PED6 lipid processing, fluorescence scoring; screened at 20 µM (by protocol)
[11] = Primary imaging screen for DUSP6 inhibitors that restore phospho-Erk in transfected HeLa cells, chemical complementation (AID 609;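 active means compounds giving at least 50% inhibition in the cell-based MKP-3 phosphatase rescue imaging test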;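 on inhibition: phospho-Erk level distribution per well compared with pooled transfected vehicle control wells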); details: HeLa MKP-3 transfected, phospho-Erk imaging KS statistic, at 10 µM, cells stimulated with TPA for 15 min
[12] = target: Dual specificity protein phosphatase 6 (Homo sapiens) (UniProt Q16828); assay: as above; details: HeLa MKP-3 transfected, phospho-Erk imaging KS statistic; at 10 µM; stronger effect = higher value; cells stimulated with TPA for 15 min
Dual specificity protein phosphatase 6 (Homo sapiens), sequence (Q16828 whole entry, looked up): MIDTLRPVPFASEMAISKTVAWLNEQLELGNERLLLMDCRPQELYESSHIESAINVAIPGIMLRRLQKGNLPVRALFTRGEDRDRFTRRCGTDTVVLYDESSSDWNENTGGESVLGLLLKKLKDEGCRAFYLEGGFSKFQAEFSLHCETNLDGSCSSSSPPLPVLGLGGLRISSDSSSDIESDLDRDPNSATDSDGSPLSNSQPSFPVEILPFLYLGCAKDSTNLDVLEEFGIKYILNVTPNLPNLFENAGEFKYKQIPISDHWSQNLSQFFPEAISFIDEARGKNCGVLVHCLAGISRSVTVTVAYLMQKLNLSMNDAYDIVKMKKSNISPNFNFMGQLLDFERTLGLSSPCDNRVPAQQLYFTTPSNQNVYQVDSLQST

[13] = loss of swimming-algae plug formation – whole organism, Chlamydomonas reinhardtii, WT vs cilia-less mutant, absorbance, 96-well, primary screen (AID 463189;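 active means inhibition at or above 50% relative to wild type and mutant plate controls; inactive means inhibition below 50%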;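 further: 0% = wild type cc124 cells in DMSO and 100% = ciliumless bld1 mutant cells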); details: Chlamydomonas reinhardtii gravitaxis, OD600 absorbance, 2 days; at 10 µM; stronger effect = higher value
[14] = measured here: cell density z-score
[15] = measured here: nuclear c-Myc green intensity z-score
[16] = measured here: nuclear pErk red intensity z-score, stronger effect = higher value

Structure (SMILES)	cell count [1]	inhibition [1]	inhibition of aggregation [2]	nuclei count [2]	nuclei count [3]	fluorescence slope [4]	NADPH fluorescence slope [5]	fluorescence slope [6]	inhibition [7]	inhibition [8]	slope [9]	outcome [10]	inhibition [3]	z-score [11, 14]	z-score [11, 15]	z-score [11, 16]	inhibition [12]	inhibition [13]
COc1ccc(N2CCN(c3oc(COc4ccccc4)nc3C#N)CC2)cc1	449	9.4% (inactive)	-7.4% (inactive)	102%	155%	-0.602 (inactive)	-9.8e-06 (inactive)	0.00622 (inactive)	10.1% (inactive)	3.38% (inactive)								
COc1cccc(C(=O)Nc2cnc(NC(=O)c3ccco3)cc2C)c1	463	12.5% (inactive)	-2.9% (inactive)	98.1%	119%	-0.567 (inactive)	-5.3e-05 (inactive)	0.00623 (inactive)	5.68% (inactive)	-23.5% (inactive)								
CC(C)C12CN3CC(C(C)C)(CN(C1)C3c1ccc3c(c1)OCO3)C2=O (stereo not given)	412	10.8% (inactive)	-9.1% (inactive)	98.4%		-0.304 (inactive)	-1e-05 (inactive)		11.3% (inactive)	20.8% (inactive)	0.00697 (inactive)	inactive						
Cc1cnc(C(=O)NCCc2ccc(S(=O)(=O)NC(=O)NC3CCCCC3)cc2)cn1	609	0.1% (inactive)			134%	-0.474 (inactive)	8e-06 (inactive)		12.9% (inactive)	21.2% (inactive)	0.0053 (inactive)		-102% (inactive)	-0.283	0.557	-0.42	12.4% (inactive)	
Cc1ccccc1NC(=O)N1C2CCCC1CC(NC(=O)C1CC1)C2 (stereo not given)	747	-16.7% (inactive)	-5.1% (inactive)	107%	94.5%	-0.361 (inactive)	8.6e-05 (inactive)	0.00599 (inactive)	16.2% (inactive)	16.2% (inactive)			64.2% (inactive)					
CCCS(=O)(=O)N1CCCC(C(=O)N2CCC(Cc3ccccc3)CC2)C1 (stereo not given)	662	-11.9% (inactive)	5% (inactive)	105%	106%	-0.5 (inactive)	-0.000282 (inactive)	0.00325 (inactive)	11.3% (inactive)	12.1% (inactive)			-82.7% (inactive)					
COC(=O)c1c(C(=O)OC)n(CCCN)c2ccc(C)cc12	434	10.9% (inactive)	1.8% (inactive)	100%	152%	-0.495 (inactive)	-7.5e-06 (inactive)	0.00606 (inactive)	20.6% (inactive)	34% (inactive)								
COc1ccc(OC)c(NC(=O)C2CCN(c3cc(-c4ccccc4)nc4ncnn34)CC2)c1	449	2.1% (inactive)	17% (inactive)	95%	150%	-0.528 (inactive)	1.4e-05 (inactive)	0.00653 (inactive)	15% (inactive)	15.1% (inactive)								
CC(C)(C)c1cc(C(=O)O)nn1-c1ccccc1	446	2.5% (inactive)	2.7% (inactive)	94.2%	130%	-0.482 (inactive)	-3.8e-05 (inactive)	0.00539 (inactive)	15.1% (inactive)	24.6% (inactive)								
CCCCc1oc2ccccc2c1C(=O)c1cc(I)c(OCCN(CC)CC)c(I)c1	651	-9% (inactive)			136%	-0.467 (inactive)	-4.3e-05 (inactive)		9.88% (inactive)	43.5% (inactive)	0.00817 (inactive)		-235% (inactive)	0.542	-0.674	0.954	5.42% (inactive)	
COc1ccccc1OCCn1c(=O)sc2ccccc21	478	9.8% (inactive)	-14.7% (inactive)	90.3%	152%	-0.477 (inactive)	1.7e-05 (inactive)	0.0055 (inactive)	1.53% (inactive)	6.17% (inactive)								
O=C1NC(c2ccccc2)(C(F)(F)F)SC2=NCCCN12 (stereo not given)	429	4.8% (inactive)	12.3% (inactive)	106%	154%	-0.482 (inactive)	4.2e-05 (inactive)	0.00455 (inactive)	-6.22% (inactive)	-13.6% (inactive)								
CN(C(=O)COC(=O)C1CCN(S(=O)(=O)c2cccs2)CC1)C1CCS(=O)(=O)C1 (stereo not given)	385	-2.7% (inactive)	6% (inactive)	51.8%	120%	-0.571 (inactive)	-4.2e-05 (inactive)	0.00447 (inactive)	-5.26% (inactive)	1.49% (inactive)			-190% (inactive)					
CCOCCCNC(=O)CCNS(=O)(=O)c1ccc(C)cc1	547	-15% (inactive)	-10.7% (inactive)	90.3%		-0.411 (inactive)	-3.1e-05 (inactive)		-17.9% (inactive)	22.8% (inactive)	0.00305 (inactive)							
C=C(C)Cn1c(SCC)nc2ccccc2c1=O	399	-5% (inactive)	13.5% (inactive)	98.7%	94.5%	-0.454 (inactive)	-0.000357 (inactive)	0.0055 (inactive)	9.69% (inactive)	22.7% (inactive)			-26.7% (inactive)					
CCOc1cc(C2C(C(=O)OC(C)C)=C(C)N=C3SCCC(=O)N32)ccc1OC(C)=O (stereo not given)	284	5.8% (inactive)	8.8% (inactive)	105%	105%	-0.42 (inactive)	-0.000412 (inactive)	0.00512 (inactive)	11.7% (inactive)	24% (inactive)			1.9% (inactive)					

Structure (SMILES)	cell count [1]	inhibition [1]	inhibition of aggregation [2]	nuclei count [2]	nuclei count [3]	fluorescence slope [4]	NADPH fluorescence slope [5]	fluorescence slope [6]	inhibition [7]	inhibition [8]	slope [9]	outcome [10]	inhibition [3]	z-score [11, 14]	z-score [11, 15]	z-score [11, 16]	inhibition [12]	inhibition [13]
O=C(CCSc1ccccc1)N1CCN(C(=O)c2ccco2)CC1	462	-11.1% (inactive)	2% (inactive)	102%	97.1%	-0.603 (inactive)	-3.1e-05 (inactive)	0.0052 (inactive)	-23.3% (inactive)	-56% (inactive)			-29.7% (inactive)					
CCCCN(CC)S(=O)(=O)N1CCC(C(=O)NCc2ccc(F)cc2)CC1	705	-6.9% (inactive)	-1.2% (inactive)	96.5%	113%	-0.594 (inactive)	-2.1e-05 (inactive)	0.00507 (inactive)	12.4% (inactive)	15.9% (inactive)			-8% (inactive)					
COc1cc(Cn2c(C(=O)O)cc3sccc32)cc(OC)c1OC	434	8.6% (inactive)	2.5% (inactive)	98.8%	140%	-0.562 (inactive)	-0.000122 (inactive)	0.00343 (inactive)	14.9% (inactive)	20.9% (inactive)								
CCOC(=O)Nc1c(C(=O)OC)[nH]c2cccc(OC)c12	526	-0.5% (inactive)	-15.7% (inactive)	109%	126%	-0.478 (inactive)	3e-05 (inactive)	0.00517 (inactive)	-7.18% (inactive)	-3.25% (inactive)			-32.4% (inactive)					
Cc1cc(NC(=O)COc2ncnc3sc(C)c(C)c23)no1	418	1.3% (inactive)	-2.1% (inactive)	100%	153%	-0.568 (inactive)	-2.9e-05 (inactive)	0.00692 (inactive)	21% (inactive)	21.4% (inactive)								
N=c1c(C(=O)NCc2ccc(F)cc2)cc2c(=O)n3ccccc3nc2n1CCCN1CCOCC1	537	4.4% (inactive)	-26.3% (inactive)	102%	122%	-0.374 (inactive)	-1e-05 (inactive)			69.7% (active)	0.00357 (inactive)		-45.8% (inactive)					
CCOC(=O)c1ccc(COC(=O)CCc2nc3ccccc3[nH]c2=O)o1	410	10.6% (inactive)	-18.4% (inactive)	108%	147%	-0.546 (inactive)	1.7e-05 (inactive)	0.00556 (inactive)	15.9% (inactive)	18.3% (inactive)								
Cc1nc2ccccc2c2oc(C(=O)NCc3ccccn3)cc12	234	-3.8% (inactive)	17.9% (inactive)	65.8%	102%	-0.397 (inactive)	7.6e-05 (inactive)	0.00573 (inactive)	-2.75% (inactive)	-16.5% (inactive)			-75.8% (inactive)					
CC(C(=O)N1CCc2ccccc21)N1CCc2ccccc2C1 (stereo not given)	597	-1% (inactive)	16.1% (inactive)	91.1%	99.9%	-0.455 (inactive)	0.000133 (inactive)	0.00595 (inactive)	10.2% (inactive)	22.3% (inactive)			-86.5% (inactive)					
Nc1nc(C(=O)N2CCOCC2)nn1S(=O)(=O)c1ccc(Cl)cc1	177	23.2% (active)	-3.7% (inactive)	103%	145%	-0.59 (inactive)	-2.7e-05 (inactive)	0.00923 (inactive)	11% (inactive)	15.9% (inactive)								
COc1ccc(CC(NC(C)=O)C(=O)NC2CCN(C(=O)Nc3ccc(C#N)cc3)CC2)cc1OC (stereo not given)	312	-1.9% (inactive)	-14.4% (inactive)	102%	112%	-0.415 (inactive)	8.5e-05 (inactive)	0.00714 (inactive)	14.2% (inactive)	14.3% (inactive)			-29.9% (inactive)					
O=C(Nc1ccc2c(c1)OCO2)C1CCCN1C(=O)Nc1ccccc1F (stereo not given)	432	9% (inactive)	-11.8% (inactive)	98.2%	135%	-0.418 (inactive)	3.8e-05 (inactive)	0.0058 (inactive)	16.1% (inactive)	24.2% (inactive)								
CCCC(C(=O)OCCN(CC)CC)(c1ccccc1)c1ccccc1																		4.83% (inactive)
CCOC(=O)c1cnc2c(cnn2CC)c1NN=C(C)C																		7.54% (inactive)
NC1C=CC=C(C(=O)O)C1 (stereo not given)																		-4.63% (inactive)
CCOC(=O)c1ncn2c1CN(C)C(=O)c1cc(F)ccc1-2																		1.79% (inactive)
